Consider 8 compounds from PubChem BioAssay (NCATS).

The target of experiment [1] is Cytochrome P450 3A4 (Homo sapiens) (UniProt P08684). Nature of the experiment: qHTS Assay for Inhibitors and Substrates of Cytochrome P450 3A4 (AID 884). Further: on the % scale 0 is the no-effect control and ±100 the full control effect; nearly all actives have a fitted effect of over 50% in size. The gist of the method:
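20 nM human CYP3A4 with 25 uM Luciferin-PPXE (at KM) in 200 mM KPO4, preincubated 10 min with compound; NADPH regeneration started a 60 min RT reaction. Luciferin detected by luminescence, normalized to 57 uM ketoconazole as full inhibition.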
(In general: Quantitative high-throughput screening tests each substance at several concentrations.)

Experiment [2] in a line: Confirmation and Secondary Assay for Modulators of Hemoglobin Beta Chain Splicing at IVS2 654 locus (AID 910).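 Further: per-well total GFP intensity by laser scanning cytometry after 2-day treatment; % of control where 0% means no effect.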 The gist of the method: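 HeLa cells stably carrying EGFP interrupted by mutant beta-globin IVS2-654 intron (CMV-driven) were treated with compound for 2 days at 37C; corrected splicing was scored as total peak GFP intensity per well (488 nm excitation, 500-520 nm emission).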

Experiment [3] can be described thus: Confirmation and Secondary Assay for Modulators of Hemoglobin Beta Chain Splicing at IVS2 705 locus (AID 930).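 Further: HeLa cells stably expressing the EGFP-705 splicing reporter; GFP fluorescence per well restored by corrected splicing of the IVS2-705 intron in EGFP; % of control where 0% means no effect.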 The gist of the method: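 Per-well GFP, captured at 1 x 8 µm resolution with 488 nm excitation, served as the read-out for HeLa EGFP-705 cells incubated 2 days with test compound versus DMSO.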
Experiment [4] in a line: qHTS Assay for Lipid Storage Modulators (AID 1519; calls by dose curve; on activity change, negative = inhibition: on the % scale 0 is the no-effect control and ±100 the full control effect). The conditions noted are these: Drosophila S3 cells, BODIPY lipid droplet/cell ratio, laser cytometry, cells loaded with oleic acid. In a few lines: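 Cells seeded at 5,000 per well were treated with compounds over a concentration series and loaded with oleic acid (400 uM, as added). Lipid droplet fluorescence (488 nm excitation, 500-530 nm channel) was read by laser-scanning cytometry and normalized to 20 uM Triacsin C.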

For experiment [5], the target named is ATP-dependent 6-phosphofructokinase (Trypanosoma brucei brucei) (UniProt O15648). Nature of the experiment: qHTS Assay to Find Inhibitors of T. brucei phosphofructokinase: hit validation (AID 492961).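 Further: luminescence reports ADP formed as PFK phosphorylates fructose-6-phosphate with ATP; on the % scale 0 is the no-effect control and ±100 the full control effect.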 In a few lines: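 PFK 1.25 nM, F6P 0.5 mM, ATP 0.1 mM, MgCl2 5 mM, 0.1 M TEA pH 8.0, Tween20 0.01%, BSA 0.1%; 45 min RT. ADP-Glo two-step detection, luminescence. qHTS titration; curve fitting with curve-class categorization.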
Chain of ATP-dependent 6-phosphofructokinase (Trypanosoma brucei brucei) (O15648 whole entry, looked up): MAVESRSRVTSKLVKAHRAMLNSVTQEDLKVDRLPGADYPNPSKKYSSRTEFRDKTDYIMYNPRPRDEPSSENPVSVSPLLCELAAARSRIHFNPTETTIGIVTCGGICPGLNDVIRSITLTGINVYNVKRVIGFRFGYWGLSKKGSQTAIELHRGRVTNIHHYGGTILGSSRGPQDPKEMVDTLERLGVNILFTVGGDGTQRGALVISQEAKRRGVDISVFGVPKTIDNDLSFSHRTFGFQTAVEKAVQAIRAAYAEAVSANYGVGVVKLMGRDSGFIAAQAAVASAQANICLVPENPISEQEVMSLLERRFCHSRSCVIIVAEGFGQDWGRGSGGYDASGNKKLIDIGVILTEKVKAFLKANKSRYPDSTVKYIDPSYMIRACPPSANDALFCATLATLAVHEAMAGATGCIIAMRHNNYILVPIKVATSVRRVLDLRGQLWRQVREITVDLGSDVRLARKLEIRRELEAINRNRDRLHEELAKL

The target of experiment [6] is Ubiquitin carboxyl-terminal hydrolase 1 (Homo sapiens) (UniProt O94782). Nature of the experiment: Inhibitors of USP1/UAF1: Pilot qHTS (AID 504865).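 Further: rhodamine fluorescence freed from ubiquitin-rhodamine substrate followed over time; top concentration of the series differs between compounds; on the % scale 0 is the no-effect control and ±100 the full control effect; nearly all actives have a fitted effect of over 35% in size.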 The gist of the method: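 In 50mM HEPES pH 7.8 containing 0.5mM EDTA, 1mM TCEP, 0.1 mg/ml BSA and 0.01% Tween-20, 1nM USP1/UAF1 is exposed to compound for 15 min, then Ub-Rho (150nM final) is added and fluorescence is read over time.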
Chain of Ubiquitin carboxyl-terminal hydrolase 1 (Homo sapiens) (O94782 whole entry, looked up): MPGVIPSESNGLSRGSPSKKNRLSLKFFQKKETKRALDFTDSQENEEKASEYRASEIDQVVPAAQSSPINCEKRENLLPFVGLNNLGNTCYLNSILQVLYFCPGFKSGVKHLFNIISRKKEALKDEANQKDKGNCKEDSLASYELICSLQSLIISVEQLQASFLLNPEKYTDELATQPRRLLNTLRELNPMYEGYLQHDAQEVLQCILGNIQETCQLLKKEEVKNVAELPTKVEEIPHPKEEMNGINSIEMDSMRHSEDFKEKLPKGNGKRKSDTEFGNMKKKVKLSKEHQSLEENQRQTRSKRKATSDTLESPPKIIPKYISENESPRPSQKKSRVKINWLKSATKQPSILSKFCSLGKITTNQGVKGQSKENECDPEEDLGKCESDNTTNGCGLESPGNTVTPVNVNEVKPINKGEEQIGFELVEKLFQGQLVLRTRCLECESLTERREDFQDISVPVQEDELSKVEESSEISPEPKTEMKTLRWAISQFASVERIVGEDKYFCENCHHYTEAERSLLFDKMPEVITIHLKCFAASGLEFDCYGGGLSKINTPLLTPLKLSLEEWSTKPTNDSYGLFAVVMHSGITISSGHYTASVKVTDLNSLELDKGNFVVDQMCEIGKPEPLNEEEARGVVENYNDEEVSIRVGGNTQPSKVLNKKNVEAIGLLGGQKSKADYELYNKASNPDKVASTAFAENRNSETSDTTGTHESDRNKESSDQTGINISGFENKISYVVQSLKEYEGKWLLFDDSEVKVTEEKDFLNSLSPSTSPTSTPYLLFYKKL

The target of experiment [7] is Luciferin 4-monooxygenase (Photinus pyralis) (UniProt P08659). Nature of the experiment: Biochemical firefly luciferase enzyme assay for NPC (AID 624030).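 Further: purified P. pyralis luciferase at 10 nM with luciferin and ATP substrate; 0% = DMSO and -100% = full luciferase inhibition by PTC124 control; nearly all actives have a fitted effect of over 70% in size.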 In a few lines:
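Counter-screen for direct inhibition of the luciferase enzyme by approved-drug library compounds, run at 10 nM enzyme in 50 mM Tris acetate (final). Luminescence was read within 5 min of enzyme-buffer addition and normalized to PTC124 versus DMSO (0%).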

Experiment [8] can be described thus: qHTS profiling for inhibitors of Plasmodium falciparum proliferation (AID 504749). Further: nearly all actives have a fitted effect of over 60% in size. Further: potency means the concentration at half of the fitted maximal effect.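 On activity, negative = inhibition: 0% = DMSO vehicle and full inhibition = artemisinin control.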 The note with it: P. falciparum in erythrocytes, SYBR Green DNA, 72 h. In a few lines: (§1)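 Parasite proliferation within erythrocytes, 72 h exposure. Endpoint: SYBR Green I fluorescence after overnight lysis at room temperature. Controls: 0.29 uM artemisinin, DMSO.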
For another experiment, the system named is AS120. Described as above. The note with it: P. falciparum in erythrocytes, SYBR Green DNA, 72 h; series mostly up to 28.7 µM. In a few lines:
as §1

For the next experiment, the system named is ATS189. Described as above. The conditions noted are these: P. falciparum in erythrocytes, SYBR Green DNA, 72 h; series mostly up to 28.7 µM. In a few lines:
as §1

A further experiment concerns CP247. The description is as above. The note with it: P. falciparum in erythrocytes, SYBR Green DNA, 72 h; series mostly up to 28.7 µM. In a few lines: as §1
The next experiment relates to CP269. The experiment is described as above. The conditions noted are these: P. falciparum in erythrocytes, SYBR Green DNA, 72 h; series mostly up to 28.7 µM. The gist of the method: as §1
Another experiment deals with ECU. The experiment is described as above. The conditions noted are these: P. falciparum in erythrocytes, SYBR Green DNA, 72 h; series mostly up to 28.7 µM. The gist of the method: as §1
The subject of a further experiment is TAB109. The description is as above. The note with it: P. falciparum in erythrocytes, SYBR Green DNA, 72 h; series mostly up to 12.8 µM. In a few lines:
as §1

Experiment [9] deals with Mitogen-activated protein kinase 10 (Mus musculus) (UniProt Q61831). Nature of the experiment: JNK3 AlphaScreen Assay (AID 530; active means well fitted curve in either direction with a large enough effect, not every such curve was filed as active;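 further: kinase came from lysate of stimulated human HepG2 cells; signal reports phosphorylation of biotinylated GST-cJun 1-79 at Ser73 with 10 µM ATP; on the % scale 0 is the no-effect control and ±100 the full control effect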). In a few lines:
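Inhibitors reduce antibody binding to phosphorylated biotin-cJun, lowering AlphaScreen luminescence. Lysates from HepG2 cells pre-activated by IL-1beta plus TNF-alpha supplied JNK3; compounds were titrated.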
Background: Alpha assays give light when donor and acceptor beads are brought close together.

Experiment [10] deals with Glucocorticoid receptor (Homo sapiens) (UniProt P04150). Nature of the experiment: GR-GFP Redistribution (AID 450;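 active means compounds whose dose series gives a full or clear partial fitted curve of increased nuclear translocation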; further: potency means the concentration at half of the fitted maximal effect). The conditions noted are these: U2OS GR-GFP nuclear translocation, laser cytometry, 2 h.
Chain of Glucocorticoid receptor (Homo sapiens) (P04150 whole entry, looked up): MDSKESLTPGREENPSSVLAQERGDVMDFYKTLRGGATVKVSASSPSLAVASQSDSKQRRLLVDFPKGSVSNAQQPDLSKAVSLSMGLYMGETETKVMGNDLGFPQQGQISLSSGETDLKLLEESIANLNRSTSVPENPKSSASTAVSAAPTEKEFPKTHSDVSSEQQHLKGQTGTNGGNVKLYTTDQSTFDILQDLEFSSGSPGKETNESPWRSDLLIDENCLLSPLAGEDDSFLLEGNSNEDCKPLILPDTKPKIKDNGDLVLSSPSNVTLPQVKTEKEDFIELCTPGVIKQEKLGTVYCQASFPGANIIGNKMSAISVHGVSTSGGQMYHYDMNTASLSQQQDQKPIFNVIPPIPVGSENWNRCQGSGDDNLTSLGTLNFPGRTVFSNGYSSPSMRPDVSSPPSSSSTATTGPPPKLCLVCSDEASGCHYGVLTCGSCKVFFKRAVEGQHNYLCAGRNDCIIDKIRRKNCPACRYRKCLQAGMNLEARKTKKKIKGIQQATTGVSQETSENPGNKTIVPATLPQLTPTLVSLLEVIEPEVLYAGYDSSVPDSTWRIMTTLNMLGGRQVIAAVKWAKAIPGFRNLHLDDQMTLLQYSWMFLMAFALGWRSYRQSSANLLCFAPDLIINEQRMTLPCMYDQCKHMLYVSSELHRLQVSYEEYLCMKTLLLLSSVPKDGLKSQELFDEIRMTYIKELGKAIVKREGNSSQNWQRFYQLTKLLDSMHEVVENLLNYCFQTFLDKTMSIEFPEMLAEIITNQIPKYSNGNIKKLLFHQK
Experiment [11] has the same target. Nature of the experiment: GR-EFC Redistribution (AID 451; calls by dose curve; further: potency means the concentration at half of the fitted maximal effect). The conditions noted are these: CHO-K1 GR-EFC translocation, beta-gal luminescence, 2 h. The gist of the method:
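CHO-K1 cells stably expressing nuclear-localized β-gal enzyme acceptor and GR fused C-terminally to the enzyme donor fragment; ligand-driven nuclear translocation restores β-gal by complementation. Compounds titrated up to 46 uM final, 2 h at 37 °C; luminescence read.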

In experiment [12] the target is DNA dC->dU-editing enzyme APOBEC-3G (Homo sapiens) (UniProt Q9HC16). Nature of the experiment: qHTS for inhibitors of Vif-A3G interactions: Validation (AID 588379). Further: 0% is about no effect. The gist of the method: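 HeLa cells stably expressing Vif and A3G-eYFP, 700 cells/well, incubated overnight at 37 deg C, then exposed to compound overnight at 37 deg C. Inhibition of Vif-mediated degradation read as increased yellow fluorescence (Ex 488/Em 500-530) by laser-scanning cytometry.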
Chain of DNA dC->dU-editing enzyme APOBEC-3G (Homo sapiens) (Q9HC16 whole entry, looked up): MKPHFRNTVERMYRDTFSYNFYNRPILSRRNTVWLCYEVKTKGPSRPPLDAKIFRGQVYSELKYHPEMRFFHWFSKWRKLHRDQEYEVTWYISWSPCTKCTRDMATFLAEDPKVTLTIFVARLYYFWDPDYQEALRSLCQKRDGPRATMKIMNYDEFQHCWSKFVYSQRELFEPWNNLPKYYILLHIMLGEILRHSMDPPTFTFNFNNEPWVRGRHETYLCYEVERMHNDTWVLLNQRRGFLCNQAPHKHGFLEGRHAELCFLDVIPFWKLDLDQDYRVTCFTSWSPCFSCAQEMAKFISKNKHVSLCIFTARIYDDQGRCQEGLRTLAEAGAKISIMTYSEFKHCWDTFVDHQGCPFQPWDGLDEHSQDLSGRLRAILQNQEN

The target in experiment [13] is Cytochrome P450 3A4 (Homo sapiens) (UniProt P08684). Description: qHTS Assay for Activators of Cytochrome P450 3A4 (AID 885). Further: nearly all actives have a fitted effect of over 65% in size. In a few lines: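 Signal was normalized against complete inhibition by 57 uM ketoconazole. The reaction used 20nM CYP3A4 with 25uM Luciferin-PPXE, 10-min compound preincubation and a 60-min NADPH-supported step at RT.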
Chain of Cytochrome P450 3A4 (Homo sapiens) (P08684 whole entry, looked up): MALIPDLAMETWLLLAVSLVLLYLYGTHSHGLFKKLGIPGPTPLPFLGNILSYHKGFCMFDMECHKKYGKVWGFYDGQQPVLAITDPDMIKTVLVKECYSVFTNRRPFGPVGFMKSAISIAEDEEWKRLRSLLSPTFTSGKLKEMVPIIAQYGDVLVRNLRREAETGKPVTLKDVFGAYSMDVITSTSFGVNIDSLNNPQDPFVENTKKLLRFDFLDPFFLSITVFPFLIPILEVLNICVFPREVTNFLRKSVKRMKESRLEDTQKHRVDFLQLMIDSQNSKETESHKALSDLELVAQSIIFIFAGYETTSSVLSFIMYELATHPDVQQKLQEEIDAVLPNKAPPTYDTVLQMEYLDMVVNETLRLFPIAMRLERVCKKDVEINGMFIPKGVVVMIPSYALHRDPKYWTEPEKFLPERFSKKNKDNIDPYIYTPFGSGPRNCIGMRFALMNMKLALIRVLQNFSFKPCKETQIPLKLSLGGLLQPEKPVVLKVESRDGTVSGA
The mark [14] stands for this setting: measured here: cell count channel max response.
Setting [15] is: measured here: lipid channel max response.

Results filed as inconclusive are left out. Calls of active or inactive are those of the source. Unless noted, the call rests on the fitted dose curve; in most records, active means well fitted curve in the direction sought with a large enough effect; inconclusive means small, poorly fitted or top-dose-only effect, or another doubt; inactive means no such curve, though single readings can be large; an effect the other way counts as inactive or inconclusive.

Chain of Luciferin 4-monooxygenase (Photinus pyralis) (P08659 whole entry, looked up): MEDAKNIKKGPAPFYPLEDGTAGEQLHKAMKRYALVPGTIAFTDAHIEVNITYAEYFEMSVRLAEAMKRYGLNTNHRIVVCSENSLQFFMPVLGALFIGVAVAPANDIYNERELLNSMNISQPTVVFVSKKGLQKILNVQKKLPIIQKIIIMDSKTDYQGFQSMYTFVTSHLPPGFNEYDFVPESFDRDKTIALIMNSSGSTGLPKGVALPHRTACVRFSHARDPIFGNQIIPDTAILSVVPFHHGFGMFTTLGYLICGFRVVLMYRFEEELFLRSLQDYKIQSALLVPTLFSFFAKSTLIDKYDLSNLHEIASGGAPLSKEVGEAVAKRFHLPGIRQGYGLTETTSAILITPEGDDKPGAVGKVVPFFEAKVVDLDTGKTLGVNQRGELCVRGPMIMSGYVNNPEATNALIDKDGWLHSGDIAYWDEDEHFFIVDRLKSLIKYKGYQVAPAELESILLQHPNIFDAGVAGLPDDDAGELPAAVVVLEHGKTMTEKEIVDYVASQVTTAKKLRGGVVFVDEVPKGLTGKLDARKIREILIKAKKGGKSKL

With `COc1cc2c(cc1OC)[C@@]13CCN4CC5=CCOC6CC(=O)N2C1[C@H]6[C@@H]5C[C@@H]43` (some centres undefined), the Potency result in experiment [1], in experiment [2], in [3], in experiment [5], in [6] and in experiment [7] was “inactive” each time. Also, the Potency entry with AS120, in the experiment with ATS189, in the experiment on CP247, with CP269, in the experiment with ECU and with TAB109 was “inactive” in each case. Further, the activity change, negative = inhibition in experiment [4] (at 57.5 µM (top of the series)) was 14% (inactive). Moreover, the results for the max response in experiment [4] (setting [14]) and in [4] (setting [15]) were 9.29% and 26.2%, respectively. Also, the activity, negative = inhibition was -1.63% (inactive) in experiment [8] (at 28.7 µM (top of the series), parasite line A) and 1.63% (inactive) in experiment [8] (at 28.7 µM (top of the series), parasite line B).

On to `C[C@@H]1O[C@H](O[C@H]2C[C@@H](O)[C@@]3(CO)[C@H]4[C@@H](O)C[C@]5(C)[C@@H](C6=CC(=O)OC6)CC[C@]5(O)[C@H]4CC[C@]3(O)C2)[C@@H](O)[C@H](O)[C@@H]1O`, for which the outcome in experiment [9] was inactive. Moreover, the activity change, negative = inhibition in experiment [4] (at 25.7 µM (top of the series)) was -0.396% (inactive). The values for the max response in experiment [4] (setting [14]) and in experiment [4] (setting [15]) were -4.59% and -4.25%, respectively.

With `O=c1ccc2cc(O[C@H]3O[C@@H](CO)[C@@H](O)[C@@H](O)[C@@H]3O)c(O)cc2o1`, the Potency in experiment [10] and in experiment [11] was > 20.6 µM (inactive) throughout. Moreover, in experiment [9], the compound was classed as inactive. The activity change, negative = inhibition in experiment [4] (at 25.7 µM (top of the series)) was -1.03% (inactive). The results for the max response in experiment [4] (setting [14]) and in experiment [4] (setting [15]) were 1.01% and 0.833%, respectively. Moreover, the Potency result (in [5]; in experiment [6]; in [7]; in the experiment on AS120; in the experiment with ATS189; in the experiment on CP247) was “inactive” each time. Also, the Potency result in the experiment with CP269, with ECU and with TAB109 was “inactive” throughout. Further, the activity, negative = inhibition is 3.87% (inactive) in experiment [8] (at 12.8 µM (top of the series), parasite line A) and -4.9% (inactive) in experiment [8] (at 12.8 µM (top of the series), parasite line B).

For the compound `CCC(C)C1O[C@]2(C=CC1C)CC1CC(C/C=C(\C)[C@H](OC3CC(OC)C(O[C@H]4CC(OC)[C@@H](O)C(C)O4)C(C)O3)[C@@H](C)/C=C/C=C3\COC4C(O)C(C)=C[C@H](C(=O)O1)[C@@]34O)O2` (some centres undefined), the Potency entry in [1], in [3], in [5] and in experiment [7] was “inactive” in each case. Besides, the activity change, negative = inhibition in [4] (at 57.5 µM (top of the series)) is -5.38% (inactive). The figures for the max response in experiment [4] (setting [14]) and in experiment [4] (setting [15]) were -1.86% and -6.99%, respectively. The Potency in [8] (parasite line A) was 4.47 µM (active); in [8] (parasite line B) it was 8.91 µM (active); with AS120, 10 µM (active); in the experiment on ATS189 it was 11.2 µM (active); with CP247, 8.91 µM (active); in the experiment on CP269 it was 15.1 µM (active). In addition, the Potency in the experiment on ECU and with TAB109 was 8.91 µM (active) each time.

Take `CNC(=O)Oc1ccc2c(c1)[C@@]1(C)CCN(C)C1N2C` (some centres undefined): the activity change, negative = inhibition in experiment [4] (at 57.5 µM (top of the series)) is 4.58% (inactive). The max response in [4] (setting [14]) was 3.75%; in [4] (setting [15]), 14.3%. Further, the Potency result in experiment [6] was “inactive”.

Turning to `OC[C@@H]1CCCN2CCCC[C@@H]12`, in experiment [1], the Potency entry is “inactive”. Also, the activity change, negative = inhibition in [4] (at 57.5 µM (top of the series)) is -9.64% (inactive). Besides, the max response in experiment [4] (setting [14]) was -24.5%; in experiment [4] (setting [15]), -31.5%. Moreover, in experiment [12], the compound was called inactive.

As to `N#C/C(=C\c1ccc(O)cc1)C(=O)O`, the Potency result in [13], in [2], in experiment [3] and in experiment [6] was “inactive” throughout. In addition, in [4] (at 57.5 µM (top of the series)), the activity change, negative = inhibition is 4.55% (inactive). Further, the max response in experiment [4] (setting [14]) was determined as 8.92%; in [4] (setting [15]) it was 15.9%.

Turning to `CNC(C)[C@H](O)c1ccccc1` (some centres undefined), the Potency entry in [2] and in [6] was “inactive” each time. The activity change, negative = inhibition in experiment [4] (at 57.5 µM (top of the series)) was 9.2% (inactive). Moreover, the results for the max response in [4] (setting [14]) and in [4] (setting [15]) were 21.5% and 37.3%, respectively.
